A number with no mark means an inactive call.
Columns and labels:
Assay in all cases: log2 ratio of Biotin-Ahx-Ub-VS probe labelling (compound/DMSO); higher = less target engagement, active = hit call of the paper (q ≤ 0.05, log2 ratio ≤ -1)
Settings in all cases: treatment time: 3 h
[1] = compound: CCC1N(CCc2sccc12)C(=O)CCl
Method in brief: (§1)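 For activity-based profiling, 495 µg portions of HEK293T lysate in Tris/CHAPS/IGEPAL buffer with protease inhibitors were treated in triplicate with compound at 50 or 200 µM or with DMSO for 3 h. A 1 h incubation with Biotin-Ahx-Ub-VS (0.5 µM final) followed, then NeutrAvidin enrichment, LysC and trypsin digestion and diaPASEF LC-MS/MS. The compound/DMSO base-two log ratios were averaged from median-normalised label-free quantities using an unpaired t-test. Proteins needed at least 2 unique peptides to be included.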

[2] = compound: CN1c2ccccc2C(CS1(=O)=O)NC(=O)CCl
Method in brief: as §1

[3] = compound: Cl.ClCC(=O)N1CCc2ncncc2C1
Method in brief: as §1

[4] = compound: Cl.Cn1ncc2C(CCCc12)NC(=O)CCl
Method in brief: as §1

[5] = compound: ClCC(=O)NC1CCOc2ccccc12
Method in brief: as §1

[6] = compound: ClCC(=O)NC1CCCc2ccccc12
Method in brief: (§2)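 Values are average ratios of compound to vehicle from an unpaired t-test, limited to proteins with at least two unique peptides. HEK293T lysate (495 µg per sample, in Tris/CHAPS/IGEPAL buffer with protease inhibitors) was exposed in triplicate to a concentration series of compound or to vehicle for 3 h, then to Biotin-Ahx-Ub-VS at 0.5 µM final for 1 h. Labelled deubiquitinases were enriched on NeutrAvidin, digested with LysC and trypsin, and analysed by diaPASEF LC-MS/MS. Ratios are given on a log2 scale from Spectronaut label-free protein quantities normalised to the global median.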

[7] = compound: ClCC(=O)N[C@@H]1CCCc2ccccc12
Method in brief: as §2

[8] = compound: ClCC(=O)N[C@H]1CCCc2ccccc12
Method in brief: as §2

[9] = compound: CCC1N(CCc2cc(OC)c(Cl)cc12)C(=O)CCl
Method in brief: as §1

[10] = compound: CCCC1N(CCc2cc(OC)c(OC)cc12)C(=O)CCl
Method in brief: as §1

[11] = compound: CN(Cc1cccc(Br)c1)C(=O)CCl
Method in brief: as §1

[12] = compound: CN(Cc1cccc(OCc2ccccc2C)c1)C(=O)CCl
Method in brief: as §1

[13] = compound: CN(Cc1ccccc1)C(=O)CCl
Method in brief: as §1

[14] = compound: COc1ccc(CN(C)C(=O)CCl)cc1
Method in brief: as §1

[15] = compound: COc1cccc(CN(CCCc2ccccc2)C(=O)CCl)c1
Method in brief: as §1

[16] = compound: ClCC(=O)N1CCc2cc(Cl)c(Cl)cc2C1
Method in brief: as §1

[17] = compound: ClCC(=O)N1CCc2nc(ncc2C1)-c1ccccc1
Method in brief: as §1

[18] = compound: ClCC(=O)N1CCc2nocc2C1
Method in brief: as §1

[19] = compound: ClCC(=O)N1CCc2scc(Br)c2C1
Method in brief: as §1

[20] = compound: ClCC(=O)NC(C1CCCC1)c1cccs1
Method in brief: as §1

## OTUD4 (UniProt Q01804)
Sequence of UniProt Q01804 (Q01804 whole entry): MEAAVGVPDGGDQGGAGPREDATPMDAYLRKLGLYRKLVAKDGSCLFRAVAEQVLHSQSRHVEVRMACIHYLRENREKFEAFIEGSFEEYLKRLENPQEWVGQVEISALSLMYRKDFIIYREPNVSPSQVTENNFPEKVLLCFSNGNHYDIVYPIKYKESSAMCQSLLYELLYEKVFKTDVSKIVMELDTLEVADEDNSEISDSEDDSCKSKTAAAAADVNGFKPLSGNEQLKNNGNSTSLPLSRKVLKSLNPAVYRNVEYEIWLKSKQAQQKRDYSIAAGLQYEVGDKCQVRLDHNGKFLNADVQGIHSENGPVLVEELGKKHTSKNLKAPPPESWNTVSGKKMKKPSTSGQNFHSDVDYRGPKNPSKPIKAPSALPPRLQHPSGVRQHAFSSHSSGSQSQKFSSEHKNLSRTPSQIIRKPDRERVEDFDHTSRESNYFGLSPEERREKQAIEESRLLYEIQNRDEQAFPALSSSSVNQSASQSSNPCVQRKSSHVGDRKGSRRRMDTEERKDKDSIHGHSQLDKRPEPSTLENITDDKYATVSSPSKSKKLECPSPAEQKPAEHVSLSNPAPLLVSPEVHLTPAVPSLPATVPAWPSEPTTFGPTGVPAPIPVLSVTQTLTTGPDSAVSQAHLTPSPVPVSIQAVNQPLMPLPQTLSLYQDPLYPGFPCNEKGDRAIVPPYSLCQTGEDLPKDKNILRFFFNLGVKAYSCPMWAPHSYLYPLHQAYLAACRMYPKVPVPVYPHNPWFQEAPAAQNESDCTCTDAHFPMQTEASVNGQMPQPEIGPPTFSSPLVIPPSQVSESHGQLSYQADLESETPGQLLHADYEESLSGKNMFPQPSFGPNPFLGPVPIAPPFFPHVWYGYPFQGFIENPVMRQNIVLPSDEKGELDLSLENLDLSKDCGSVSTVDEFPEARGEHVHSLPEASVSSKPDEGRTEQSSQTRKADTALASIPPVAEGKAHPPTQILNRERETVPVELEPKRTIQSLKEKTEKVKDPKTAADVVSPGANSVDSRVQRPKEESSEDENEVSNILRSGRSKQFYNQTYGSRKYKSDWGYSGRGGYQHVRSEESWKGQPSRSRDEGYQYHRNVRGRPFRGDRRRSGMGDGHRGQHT
[1]; compound concentration: 50uM
  log2 ratio of Biotin-Ahx-Ub-VS probe labelling: -0.293
[1]; compound concentration: 200uM
  log2 ratio of Biotin-Ahx-Ub-VS probe labelling: -0.576
[2]; compound concentration: 50uM
  log2 ratio of Biotin-Ahx-Ub-VS probe labelling: -0.595
[2]; compound concentration: 200uM
  log2 ratio of Biotin-Ahx-Ub-VS probe labelling: -1.51 (active)
[3]; compound concentration: 50uM
  log2 ratio of Biotin-Ahx-Ub-VS probe labelling: -0.152
[3]; compound concentration: 200uM
  log2 ratio of Biotin-Ahx-Ub-VS probe labelling: -0.671
[4]; compound concentration: 50uM
  log2 ratio of Biotin-Ahx-Ub-VS probe labelling: -0.813
[4]; compound concentration: 200uM
  log2 ratio of Biotin-Ahx-Ub-VS probe labelling: -1.46 (active)
[5]; compound concentration: 50uM
  log2 ratio of Biotin-Ahx-Ub-VS probe labelling: -0.624
[5]; compound concentration: 200uM
  log2 ratio of Biotin-Ahx-Ub-VS probe labelling: -1.33 (active)
[6]; compound concentration: 0.78uM
  log2 ratio of Biotin-Ahx-Ub-VS probe labelling: -0.158
[6]; compound concentration: 1.56uM
  log2 ratio of Biotin-Ahx-Ub-VS probe labelling: -0.085
[6]; compound concentration: 3.13uM
  log2 ratio of Biotin-Ahx-Ub-VS probe labelling: -0.223
[6]; compound concentration: 6.25uM
  log2 ratio of Biotin-Ahx-Ub-VS probe labelling: -0.319
[6]; compound concentration: 12.5uM
  log2 ratio of Biotin-Ahx-Ub-VS probe labelling: -0.411
[6]; compound concentration: 25uM
  log2 ratio of Biotin-Ahx-Ub-VS probe labelling: -0.655
[6]; compound concentration: 50uM
  log2 ratio of Biotin-Ahx-Ub-VS probe labelling: -1.21 (active)
[6]; compound concentration: 100uM
  log2 ratio of Biotin-Ahx-Ub-VS probe labelling: -1.92 (active)
[6]; compound concentration: 200uM
  log2 ratio of Biotin-Ahx-Ub-VS probe labelling: -2.86 (active)
[7]; compound concentration: 0.78uM
  log2 ratio of Biotin-Ahx-Ub-VS probe labelling: -0.206
[7]; compound concentration: 1.56uM
  log2 ratio of Biotin-Ahx-Ub-VS probe labelling: -0.14
[7]; compound concentration: 3.13uM
  log2 ratio of Biotin-Ahx-Ub-VS probe labelling: -0.152
[7]; compound concentration: 6.25uM
  log2 ratio of Biotin-Ahx-Ub-VS probe labelling: -0.172
[7]; compound concentration: 12.5uM
  log2 ratio of Biotin-Ahx-Ub-VS probe labelling: -0.352
[7]; compound concentration: 25uM
  log2 ratio of Biotin-Ahx-Ub-VS probe labelling: -0.535
[7]; compound concentration: 50uM
  log2 ratio of Biotin-Ahx-Ub-VS probe labelling: -0.958
[7]; compound concentration: 100uM
  log2 ratio of Biotin-Ahx-Ub-VS probe labelling: -1.39 (active)
[7]; compound concentration: 200uM
  log2 ratio of Biotin-Ahx-Ub-VS probe labelling: -2.13 (active)
[8]; compound concentration: 0.78uM
  log2 ratio of Biotin-Ahx-Ub-VS probe labelling: -0.176
[8]; compound concentration: 1.56uM
  log2 ratio of Biotin-Ahx-Ub-VS probe labelling: -0.178
[8]; compound concentration: 3.13uM
  log2 ratio of Biotin-Ahx-Ub-VS probe labelling: -0.176
[8]; compound concentration: 6.25uM
  log2 ratio of Biotin-Ahx-Ub-VS probe labelling: -0.252
[8]; compound concentration: 12.5uM
  log2 ratio of Biotin-Ahx-Ub-VS probe labelling: -0.529
[8]; compound concentration: 25uM
  log2 ratio of Biotin-Ahx-Ub-VS probe labelling: -0.893
[8]; compound concentration: 50uM
  log2 ratio of Biotin-Ahx-Ub-VS probe labelling: -1.41 (active)
[8]; compound concentration: 100uM
  log2 ratio of Biotin-Ahx-Ub-VS probe labelling: -2.07 (active)
[8]; compound concentration: 200uM
  log2 ratio of Biotin-Ahx-Ub-VS probe labelling: -2.61 (active)
[9]; compound concentration: 50uM
  log2 ratio of Biotin-Ahx-Ub-VS probe labelling: -0.491
[9]; compound concentration: 200uM
  log2 ratio of Biotin-Ahx-Ub-VS probe labelling: -1.4 (active)
[10]; compound concentration: 50uM
  log2 ratio of Biotin-Ahx-Ub-VS probe labelling: -0.395
[10]; compound concentration: 200uM
  log2 ratio of Biotin-Ahx-Ub-VS probe labelling: -0.505
[11]; compound concentration: 50uM
  log2 ratio of Biotin-Ahx-Ub-VS probe labelling: -0.0958
[11]; compound concentration: 200uM
  log2 ratio of Biotin-Ahx-Ub-VS probe labelling: -0.146
[12]; compound concentration: 50uM
  log2 ratio of Biotin-Ahx-Ub-VS probe labelling: -0.447
[12]; compound concentration: 200uM
  log2 ratio of Biotin-Ahx-Ub-VS probe labelling: -0.51
[13]; compound concentration: 50uM
  log2 ratio of Biotin-Ahx-Ub-VS probe labelling: -0.294
[13]; compound concentration: 200uM
  log2 ratio of Biotin-Ahx-Ub-VS probe labelling: -0.346
[14]; compound concentration: 50uM
  log2 ratio of Biotin-Ahx-Ub-VS probe labelling: -0.216
[14]; compound concentration: 200uM
  log2 ratio of Biotin-Ahx-Ub-VS probe labelling: -0.205
[15]; compound concentration: 50uM
  log2 ratio of Biotin-Ahx-Ub-VS probe labelling: -0.174
[15]; compound concentration: 200uM
  log2 ratio of Biotin-Ahx-Ub-VS probe labelling: -0.415
[16]; compound concentration: 50uM
  log2 ratio of Biotin-Ahx-Ub-VS probe labelling: 0.000974
[16]; compound concentration: 200uM
  log2 ratio of Biotin-Ahx-Ub-VS probe labelling: -0.823
[17]; compound concentration: 50uM
  log2 ratio of Biotin-Ahx-Ub-VS probe labelling: 0.0593
[17]; compound concentration: 200uM
  log2 ratio of Biotin-Ahx-Ub-VS probe labelling: -0.446
[18]; compound concentration: 50uM
  log2 ratio of Biotin-Ahx-Ub-VS probe labelling: -0.424
[18]; compound concentration: 200uM
  log2 ratio of Biotin-Ahx-Ub-VS probe labelling: -0.874
[19]; compound concentration: 50uM
  log2 ratio of Biotin-Ahx-Ub-VS probe labelling: -0.0278
[19]; compound concentration: 200uM
  log2 ratio of Biotin-Ahx-Ub-VS probe labelling: -0.809
[20]; compound concentration: 50uM
  log2 ratio of Biotin-Ahx-Ub-VS probe labelling: -0.284
[20]; compound concentration: 200uM
  log2 ratio of Biotin-Ahx-Ub-VS probe labelling: -0.721

Source: the supplement of paper PMC11732987, “Enantioselective OTUD7B fragment discovery through chemoproteomics screening and high-throughput optimisation” (Communications Chemistry, 2025)
